Measurements: article PMC4336329 (PLoS ONE, 2015)
The campaign covered roughly 310,000 compounds. About 2,200 (0.71%) showed an effect of 50% or more. The effect is printed as a negative number. This is one part of a sample in which strong results are shown more often than they occur.

Target: human ether-à-go-go-related gene (hERG) potassium channel (human, UniProt Q12809)
Assay: primary screen, population patch clamp on CHO cells stably expressing hERG; higher = less effect of the substance
Description: Briefly, Chinese hamster ovary (CHO) cells stably expressing the hERG channel were dislodged from tissue culture flasks and dispensed into PPC plates. […] During the recording, background leak currents were estimated by a 100 ms step to -80 mV from an initial holding potential of -70 mV and subtracted from the subsequent current measurement. The campaign was conducted in two phases using slight differences in recording protocol. In the first phase, the initial voltage pulse used a 100 ms step to -30 mV from a holding potential of -70 mV, a 2 s conditioning step to +25 mV, and a 2 s test step to -30 mV. During the second phase of the screen, the potential during the conditioning step was raised to +45 mV. In both phases of the campaign, a secondary voltage pulse was applied using the same parameters as the second phase initial pulse. The initial and secondary pulses were applied in the absence of compound, and upon application of 1 μM and 10 μM test concentrations. Small molecule effects on hERG current density were quantified by […].

Chain of human ether-à-go-go-related gene (hERG) potassium channel (Q12809 whole entry, looked up): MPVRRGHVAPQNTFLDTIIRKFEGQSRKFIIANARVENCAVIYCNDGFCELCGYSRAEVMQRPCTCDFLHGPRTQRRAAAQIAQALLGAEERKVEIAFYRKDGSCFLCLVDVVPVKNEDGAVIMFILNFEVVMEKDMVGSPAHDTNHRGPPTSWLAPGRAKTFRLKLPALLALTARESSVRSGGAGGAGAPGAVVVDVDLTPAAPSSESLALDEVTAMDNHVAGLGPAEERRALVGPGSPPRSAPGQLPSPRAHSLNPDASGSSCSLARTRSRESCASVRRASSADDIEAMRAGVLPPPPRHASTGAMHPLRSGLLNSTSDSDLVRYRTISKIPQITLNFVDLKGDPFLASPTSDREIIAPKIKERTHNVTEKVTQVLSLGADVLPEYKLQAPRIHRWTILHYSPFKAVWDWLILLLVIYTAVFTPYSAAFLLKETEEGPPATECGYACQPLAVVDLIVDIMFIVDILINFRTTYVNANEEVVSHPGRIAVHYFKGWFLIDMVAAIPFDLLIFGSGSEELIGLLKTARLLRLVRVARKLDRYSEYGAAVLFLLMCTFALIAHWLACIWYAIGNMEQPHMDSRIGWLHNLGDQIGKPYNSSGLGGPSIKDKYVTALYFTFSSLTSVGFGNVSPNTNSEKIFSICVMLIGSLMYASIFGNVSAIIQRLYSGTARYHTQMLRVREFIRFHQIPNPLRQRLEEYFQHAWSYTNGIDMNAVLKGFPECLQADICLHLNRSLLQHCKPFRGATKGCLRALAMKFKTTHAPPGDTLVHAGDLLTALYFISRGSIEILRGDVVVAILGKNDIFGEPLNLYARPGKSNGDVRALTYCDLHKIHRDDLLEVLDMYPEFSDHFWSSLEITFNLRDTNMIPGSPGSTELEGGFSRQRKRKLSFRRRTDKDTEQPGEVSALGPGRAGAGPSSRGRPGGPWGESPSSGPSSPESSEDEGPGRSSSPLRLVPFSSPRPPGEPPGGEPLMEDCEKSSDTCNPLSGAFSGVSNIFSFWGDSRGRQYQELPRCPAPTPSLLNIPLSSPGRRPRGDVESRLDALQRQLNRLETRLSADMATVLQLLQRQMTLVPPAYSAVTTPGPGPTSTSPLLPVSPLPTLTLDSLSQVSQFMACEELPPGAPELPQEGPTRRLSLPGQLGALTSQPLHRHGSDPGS

| Structure (SMILES) | hERG current change (%, negative = inhibition) at 1uM [%] |
| --- | --- |
| CC(C)CCN1C(Nc2ccccc2)=NC[C@@H]1Cc1ccccc1 | -15 |
| Cc1ccc2nc(CSc3nnc(-c4ccco4)o3)cc(=O)n2c1 | -54 |
| COc1ccccc1CNC(=O)C(NS(=O)(=O)c1ccc2c(c1)OCCO2)C(C)C (stereo not drawn) | 6.69 |
| O=C(CCCN1C(=O)/C(=C\c2cccs2)SC1=S)NNC(=O)c1ccncc1 | 4.39 |
| [Cl-].[NH3+]CCCn1c(C(=O)c2ccc(Cl)cc2)c2ccc([N+](=O)[O-])cc2[n+]1[O-] | -47.1 |
| Cl.N=c1n(Cc2ccccc2)c2ccccc2n1CC(O)COc1ccccc1 (stereo not drawn) | -55.8 |
| C/C(=N\OCC(=O)Nc1ccc(OC(F)(F)F)cc1)c1ccc2c(c1)OCCO2 | 6.61 |
| Cc1ccc(C(=O)N/C(=C/c2ccc(-c3cccc([N+](=O)[O-])c3)o2)C(=O)NC(C)C)cc1 | 10.1 |
| COc1ccccc1C(=O)Nc1ccnn1C1CCN(CCC(C)c2ccc(C)o2)CC1 (stereo not drawn) | -88.2 |
| O=C(Nc1ccc(Cn2nnc3ccccc32)cc1)c1ccco1 | 9.6 |
| Cc1oc(-c2ccc(Cl)cc2)nc1CN1CCCC(C(=O)NCc2ccco2)C1 (stereo not drawn) | -56.4 |
| Cc1cc(C)n(CC(O)CN(c2ccccc2)S(=O)(=O)c2ccc3ccccc3c2)n1 (stereo not drawn) | 6.41 |
| O=c1cc(-c2ccccc2[N+](=O)[O-])oc2ccccc12 | 7.73 |
| COc1ccc(CC2(CO)CCN(C/C=C/c3ccccc3OC)CC2)cc1 | -71.4 |
| O=S(=O)(NCC(c1cccnc1)N1CCN(Cc2ccccc2)CC1)c1ccc(F)cc1 (stereo not drawn) | -42.6 |
| CN(CC(=O)Nc1ccc(F)cc1)C(=O)Cn1nnc(-c2ccccc2)n1 | 7.23 |
| Br.CCn1c(=N)n(CC(=O)c2ccc(OC)cc2)c2ccccc21 | -0.629 |
| O=C(N/C(=C/c1cccs1)C(=O)N1CCCC1)c1ccccc1 | 14.4 |
| CCOc1cccc2sc(N(CCN(CC)CC)C(=O)c3cccc([N+](=O)[O-])c3)nc12.Cl | -44.9 |
| Cc1cccn2c(=O)c3cc(C(=O)NC4CCCCC4)c(=N)n(Cc4ccc(F)cc4)c3nc12 | -16 |
| Cc1ccc(N2CC(O)Cn3c2nc2c3c(=O)n(C)c(=O)n2C)cc1 (stereo not drawn) | 13.5 |

| Structure (SMILES) | hERG current change (%, negative = inhibition) at 1uM [%] |
| --- | --- |
| COc1cccc(N2CCN(Cc3nc(N)nc(Nc4ccccc4OC)n3)CC2)c1 | 10.2 |
| Cc1ccc(-c2nn3nnnc3c3ccccc23)cc1C | -5.22 |
| CC1CCCN(C(=O)CSc2cnc3ccccc3n2)C1 (stereo not drawn) | -9.88 |
| CN(C)CCNc1nc2sc3c(c2c(=O)n1-c1ccc(F)cc1)CCCCC3 | 6.73 |
| Cc1ccc(C(C)NC(=O)CSc2ccc(S(=O)(=O)N3CCOCC3)cn2)cc1C (stereo not drawn) | 5.8 |
| CCn1c(=O)c(C(=O)CN2CCOCC2)c(N)n(Cc2ccccc2)c1=O | -0.674 |
| CCCn1c(=NC(=O)c2ccco2)c(C(=O)OCC)cc2c(=O)n3ccccc3nc21 | -6.68 |
| CCN(CC)S(=O)(=O)c1ccc(N2CCOCC2)c(NS(=O)(=O)c2cc(C(C)(C)C)ccc2C)c1 | 6.68 |
| CN(C(=O)c1ccc(Cl)nc1)C1(c2ccccc2Cl)CCCCC1=O (stereo not drawn) | 5.36 |
| COc1ccc(CN2CCCC(CNC(=O)c3ccc(F)cc3)C2)cc1OC (stereo not drawn) | -54.3 |
| CCCCN(C)C(=O)C1CCN(Cc2cccnc2)CC1 | 10.1 |
| N=c1c2c(-c3ccccc3)c(-c3ccccc3)n(Cc3ccco3)c2ncn1CCCN1CCOCC1 | -91.3 |
| CN(C)c1ccc(/C=N/NC(=O)c2ccn(C)n2)cc1 | 9.92 |
| Cc1ccc(NC(=S)NNC(=O)C2CC2c2ccc(C)cc2)cc1 (stereo not drawn) | -10.4 |
| C/C(=N\NC(=O)c1cccc(F)c1)c1ccc(NC(=O)Cc2ccccc2)cc1 | 12.8 |
| Cc1ccc(CN2CCC(c3nc4ccc(Cl)cc4[nH]3)CC2)cc1 | -91.8 |
| O=C(O)CN1C(=O)/C(=C/c2ccsc2)SC1=S | 12 |
| COc1cccc(C(=O)NC2CCCN(C3Cc4ccccc4C3)C2)c1OC (stereo not drawn) | 0.941 |
| Cc1ccc(C(=O)N2NC(c3ccc(F)cc3)C3C(=O)N(c4ccc(C)c(C)c4)C(=O)C32)cc1 (stereo not drawn) | 10.6 |
| COC(=O)c1cc(S(=O)(=O)NCC2CCN(Cc3cccc(Cl)c3)CC2)c[nH]1 | 5.82 |
| O=C(/C=C/c1ccccc1)C1=C(O)C(=O)N(CCO)C1c1ccccc1[N+](=O)[O-] (stereo not drawn) | 11.9 |

| Structure (SMILES) | hERG current change (%, negative = inhibition) at 1uM [%] |
| --- | --- |
| COc1ccc2nc(C)cc(N3CCC(C(N)=O)CC3)c2c1 | -2.62 |
| CC(=O)Nc1ccc(S(=O)(=O)N2CCN(c3cc(C)nc4ncnn34)CC2)cc1 | -9.05 |
| CC(=O)c1ccc(NC(=S)Nc2cccc(Cl)c2C)cc1 | 12.3 |
| COc1cc2c(c(OC)c1OC)-c1c(cc(OC)c(OC)c1OC)C[C@H](C)[C@H](C)C2 | -22.5 |
| CCn1c(/C=C/Nc2ccccc2)[n+](CC)c2ccc(C(=O)OCC(F)(F)F)cc21.[I-] | -90.5 |
| Cn1c(=O)c2c(nc(N3CCOCC3)n2C)n(C)c1=O | -1.83 |
| N=c1c(C(=O)NCc2ccc3c(c2)OCO3)cc2c(=O)n3ccccc3nc2n1Cc1cccnc1 | -51.5 |
| CC1CCCN(CC(O)COC(c2ccccc2)c2ccccc2)C1 (stereo not drawn) | -15 |
| O=C(N/C(=C/c1ccccc1)C(=O)N1CCOCC1)c1ccc([N+](=O)[O-])cc1 | -19.6 |
| CC(=O)N1CCN(CC(=O)Nc2ccccc2Sc2ccccc2)CC1 | -29.8 |
| CCOC(=O)CS(=O)(=O)c1ccc(O)cc1 | 26.2 |
| CC1(C)CC(=O)c2cc(OCC(=O)NCCCN3CCN(c4ccccc4F)CC3)ccc2O1 | -26 |
| CCCN(CCC)C(=O)c1oc2ccccc2c1NC(=O)Cc1cccc(OC)c1 | 19.2 |
| COc1cc(C2NC(=O)C(C#N)=C(Nc3cccc(C)c3)S2)ccc1O (stereo not drawn) | 18.5 |
| CCOC(=O)C1CCCN(Cc2ccc(OC)cc2OC)C1 (stereo not drawn) | -13.6 |
| COc1ccc(/C=C/C(=O)NC2CCN(Cc3ccccc3)CC2)cc1OC | 12 |
| CCc1ccccc1NC(=O)CN1CCN(C(=O)c2cccc(-n3cnnn3)c2)CC1 | -5.51 |
| Cc1cc(C)c(S(=O)(=O)NCc2ccncc2)c(C)c1 | 5.64 |
| CC(C)(C)c1ccc(C(=O)NN2C(=O)CSC2=S)cc1 | 12.1 |
| COc1ccc(C(=O)NC2CC2)cc1OC1CCN(C/C=C/c2ccccc2)CC1 | -84.3 |
| Cc1c(C(=O)OCC(=O)N2c3ccccc3CC2C)oc2ccccc12 (stereo not drawn) | 14.6 |

| Structure (SMILES) | hERG current change (%, negative = inhibition) at 1uM [%] |
| --- | --- |
| Cl.O=[N+]([O-])c1ccc(CN2CCN(c3ccc4ccccc4n3)CC2)cc1 | -1.76 |
| Nc1nc(CN2CCN(Cc3ccccc3)CC2)nc(Nc2ccc3c(c2)OCCO3)n1 | -52.3 |
| CCOC(CNC(=O)Cn1nc(C)c2ccccc21)OCC | 8.42 |
| O=C(NCc1ccco1)c1sc(=S)n2c1[nH]c(=O)c1ccccc12 | -4.07 |
| CCOC(=O)CNc1c(-c2ccc(O)cc2)nc2ccc(Cl)cn12.Cl | -13.3 |
| Cc1nc2sccn2c(=O)c1S(=O)(=O)NCc1ccccc1 | 9.92 |
| CCN1C(=O)/C(=C\N2CCN(c3cccc(Cl)c3)CC2)SC1=S | 6.97 |
| O=C(COC(=O)c1cccs1)Nc1ccccc1Cl | 14.6 |
| CCOC(=O)c1cnc2c(C(=O)OC)cccc2c1NCc1cccnc1 | -55.5 |
| Cc1ccc(Cl)cc1N1CCN(S(=O)(=O)c2cnc[nH]2)CC1 | 1.64 |
| CCN(CC(=O)Nc1ccc(NC(C)=O)cc1)C(=O)c1sc2nc3n(c(=O)c2c1C)CCC3 | 10.2 |
| CCn1cc(C(=O)NCCCN(CC(C)C)CC(C)C)c(=O)c2cc(S(=O)(=O)N(C)C3CCCCC3)ccc21 | -6.68 |
| COc1ccc(CN2C3CCCC2CC(NC(=O)Nc2ccccc2)C3)cc1 (stereo not drawn) | -64 |
| CC(c1ccncn1)N(C)C(=O)c1ccc2oc(Cc3ccccc3)nc2c1 (stereo not drawn) | 9.8 |
| C=CCn1c(SCC(=O)N(C)C2CCS(=O)(=O)C2)nc2ccccc2c1=O (stereo not drawn) | -36.1 |
| O=C(NC1CCN(Cc2ccc(F)cc2)CC1)c1ccccc1 | -15.9 |
| COc1ccc(CNn2c(-c3cccc(C)c3)nc3ccccc3c2=O)cc1OC | -54.8 |
| Cc1cccn2c(=O)c3cc(C(=O)NC4CCCC4)c(=N)n(CC4CCCO4)c3nc12 (stereo not drawn) | -80.2 |
| CCOc1ccccc1Nc1nc(N)nc(CN2CCCCC2C)n1 (stereo not drawn) | -9.01 |
| O=C(c1ccco1)N1CCN(C(=O)c2ccc(-c3ccc(Cl)cc3)o2)CC1 | -67.5 |
| O=C(c1cc([N+](=O)[O-])ccc1N1CCOCC1)N1CCOCC1 | 12.4 |
